Assay results from PubChem BioAssay (NCI).
Values joined by “and” are separate entries in the source; they are usually repeats but may differ in a detail not shown here. Equal entries are not always repeated. Compounds without any hit were thinned out: in the full panel of roughly 83,000, 20% have a hit.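 Values shown are percent growth following 48 h exposure of cells in 96-well plates to a single concentration of compound; below 10 was considered active.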 Active and inactive are the calls of the source.

How the values were obtained:
Experiment in all cases: NCI-60 one-dose screen, 48 h (100 = growth as untreated, 0 = no growth, -100 = all killed)
NCI-H23 lung = tested on: NCI-H23 lung
NCI-H226 lung = tested on: NCI-H226 lung
NCI-H322M lung = tested on: NCI-H322M lung
HOP-62 NSCLC = tested on: HOP-62 NSCLC
NCI-H460 lung = tested on: NCI-H460 lung
HOP-92 NSCLC = tested on: HOP-92 NSCLC
NCI-H522 lung = tested on: NCI-H522 lung
A549/ATCC NSCLC = tested on: A549/ATCC NSCLC
786-0 renal = tested on: 786-0 renal
COLO 205 colon = tested on: COLO 205 colon

Measured: growth

O=[N+]([O-])c1cc(Cl)c(Cl)c([N+](=O)[O-])c1Cl
active: NCI-H522 lung; 10 µM unless noted -86.7% | COLO 205 colon; 10 µM unless noted -23.8%
inactive: NCI-H23 lung; 10 µM unless noted 85.6% | NCI-H226 lung; 10 µM unless noted 81.4% | NCI-H322M lung; 10 µM unless noted 123% | HOP-62 NSCLC; 10 µM unless noted 119% | NCI-H460 lung; 10 µM unless noted 99.7% | HOP-92 NSCLC; 10 µM unless noted 74.9% | A549/ATCC NSCLC; 10 µM unless noted 92.5% | 786-0 renal; 10 µM unless noted 114%

O=C(O)CCCc1ccc(N(CCCl)CCCl)cc1
inactive: NCI-H23 lung; 10 µM 102% and 79.4% | NCI-H23 lung; 75 µM 23.1% | NCI-H226 lung; 10 µM 78.7% and 88.2% | NCI-H226 lung; 75 µM 61.2% | NCI-H322M lung; 10 µM 98.7% and 112% | NCI-H322M lung; 75 µM 91.9% | HOP-62 NSCLC; 10 µM 90.1% and 91.6% | HOP-62 NSCLC; 75 µM 35% | NCI-H460 lung; 10 µM 86.6% and 54.5% | NCI-H460 lung; 75 µM 21% | HOP-92 NSCLC; 10 µM 95.3% and 40.2% | HOP-92 NSCLC; 75 µM 14.6% | NCI-H522 lung; 10 µM 87.2% and 59.6% | A549/ATCC NSCLC; 10 µM 89.2% | A549/ATCC NSCLC; 75 µM 46.1% | 786-0 renal; 10 µM 98.4% and 86.1% | COLO 205 colon; 10 µM 104% and 105% | COLO 205 colon; 75 µM 66.2%
active: NCI-H522 lung; 75 µM 0.62% | 786-0 renal; 75 µM 9.49%

Cc1ccc(N2CCN(CCC#N)CC2)cc1
inactive: NCI-H23 lung; 10 µM unless noted 100% | NCI-H226 lung; 10 µM unless noted 92.1% | NCI-H322M lung; 10 µM unless noted 75.2% | HOP-62 NSCLC; 10 µM unless noted 93.6% | NCI-H460 lung; 10 µM unless noted 97.7% | HOP-92 NSCLC; 10 µM unless noted 98.4% | NCI-H522 lung; 10 µM unless noted 84.6% | A549/ATCC NSCLC; 10 µM unless noted 88.5% | 786-0 renal; 10 µM unless noted 100% | COLO 205 colon; 10 µM unless noted 93.7%

Cc1cc[c-]cc1.Fc1c[c-]c(-c2ccccn2)c(F)c1.[Pt+2].c1ccc([PH+](c2ccccc2)c2ccccn2)cc1
inactive: NCI-H23 lung; 10 µM unless noted 70% | NCI-H226 lung; 10 µM unless noted 58.1% | NCI-H322M lung; 10 µM unless noted 83.6% | HOP-62 NSCLC; 10 µM unless noted 90.6% | NCI-H460 lung; 10 µM unless noted 61.5% | HOP-92 NSCLC; 10 µM unless noted 56.3% | NCI-H522 lung; 10 µM unless noted 64.4% | A549/ATCC NSCLC; 10 µM unless noted 41.8% | 786-0 renal; 10 µM unless noted 63.5% | COLO 205 colon; 10 µM unless noted 32.9%

C[C@]12CCC3[C@@H](C[C@@H]4SC(Nc5ccccc5)=N[C@@]45CC(=O)CC[C@]35C)[C@@H]1CCC2=O (stereo partly drawn)
active: NCI-H460 lung; 10 µM unless noted -13% | HOP-92 NSCLC; 10 µM unless noted -18.2% | NCI-H522 lung; 10 µM unless noted -66% | 786-0 renal; 10 µM unless noted -45% | COLO 205 colon; 10 µM unless noted -46.3%
inactive: NCI-H23 lung; 10 µM unless noted 42.5% | NCI-H226 lung; 10 µM unless noted 49.4% | NCI-H322M lung; 10 µM unless noted 58.2% | HOP-62 NSCLC; 10 µM unless noted 12.6% | A549/ATCC NSCLC; 10 µM unless noted 33.5%

C[N+]1(C)CCCC1c1cccnc1 (stereo not drawn)
inactive: NCI-H23 lung; 10 µM unless noted 101% | NCI-H226 lung; 10 µM unless noted 98.3% | NCI-H322M lung; 10 µM unless noted 104% | HOP-62 NSCLC; 10 µM unless noted 101% | NCI-H460 lung; 10 µM unless noted 108% | HOP-92 NSCLC; 10 µM unless noted 88.9% | NCI-H522 lung; 10 µM unless noted 102% | A549/ATCC NSCLC; 10 µM unless noted 95.9% | 786-0 renal; 10 µM unless noted 91% | COLO 205 colon; 10 µM unless noted 109%

CCCN1C(=O)NC(=O)C(CC)(N2C(=O)c3c(F)c(F)c(F)c(F)c3C2=O)C1=O (stereo not drawn)
active: NCI-H23 lung; 10 µM unless noted -52.1% | NCI-H322M lung; 10 µM unless noted -57.7% | HOP-62 NSCLC; 10 µM unless noted -57.3% | NCI-H460 lung; 10 µM unless noted -81% | HOP-92 NSCLC; 10 µM unless noted -50.5% | NCI-H522 lung; 10 µM unless noted -82.3% | A549/ATCC NSCLC; 10 µM unless noted -64.7% | 786-0 renal; 10 µM unless noted -58.5% | COLO 205 colon; 10 µM unless noted -81.9%
inactive: NCI-H226 lung; 10 µM unless noted 27.4%

O=[P+](O)c1cccnc1
inactive: NCI-H23 lung; 10 µM unless noted 103% | NCI-H226 lung; 10 µM unless noted 105% | NCI-H322M lung; 10 µM unless noted 94.9% | HOP-62 NSCLC; 10 µM unless noted 90.3% | NCI-H460 lung; 10 µM unless noted 107% | HOP-92 NSCLC; 10 µM unless noted 109% | NCI-H522 lung; 10 µM unless noted 75.7% | A549/ATCC NSCLC; 10 µM unless noted 101% | 786-0 renal; 10 µM unless noted 98.2% | COLO 205 colon; 10 µM unless noted 102%

O=C1CCCCC1CN1CCCCC1 (stereo not drawn)
inactive: NCI-H23 lung; 10 µM unless noted 99.6% | NCI-H226 lung; 10 µM unless noted 104% | NCI-H322M lung; 10 µM unless noted 94.6% | HOP-62 NSCLC; 10 µM unless noted 93% | NCI-H460 lung; 10 µM unless noted 101% | HOP-92 NSCLC; 10 µM unless noted 97.2% | NCI-H522 lung; 10 µM unless noted 84.3% | A549/ATCC NSCLC; 10 µM unless noted 94.9% | 786-0 renal; 10 µM unless noted 106%

CCCn1cc2c3c(cccc31)[C@H]1C[C@@H](C)CN(C)[C@@H]1C2
inactive: NCI-H23 lung; 10 µM unless noted 77% | NCI-H226 lung; 10 µM unless noted 93.4% | NCI-H322M lung; 10 µM unless noted 89.4% | HOP-62 NSCLC; 10 µM unless noted 86.4% | NCI-H460 lung; 10 µM unless noted 95.7% | HOP-92 NSCLC; 10 µM unless noted 29.7% | NCI-H522 lung; 10 µM unless noted 85.9% | A549/ATCC NSCLC; 10 µM unless noted 96% | 786-0 renal; 10 µM unless noted 81.7%

CNC(=O)O/N=C(\SC)C(=O)N(C)C
inactive: NCI-H23 lung; 10 µM unless noted 93.4% | NCI-H226 lung; 10 µM unless noted 110% | NCI-H322M lung; 10 µM unless noted 111% | HOP-62 NSCLC; 10 µM unless noted 105% | NCI-H460 lung; 10 µM unless noted 107% | HOP-92 NSCLC; 10 µM unless noted 76.8% | NCI-H522 lung; 10 µM unless noted 77.5% | A549/ATCC NSCLC; 10 µM unless noted 109% | 786-0 renal; 10 µM unless noted 105% | COLO 205 colon; 10 µM unless noted 105%

CC(C)CCC1C(=O)NC(=O)NC1=O
inactive: NCI-H23 lung; 10 µM unless noted 99.4% | NCI-H226 lung; 10 µM unless noted 116% | NCI-H322M lung; 10 µM unless noted 94.4% | HOP-62 NSCLC; 10 µM unless noted 87.4% | NCI-H460 lung; 10 µM unless noted 97.7% | HOP-92 NSCLC; 10 µM unless noted 109% | NCI-H522 lung; 10 µM unless noted 79.4% | A549/ATCC NSCLC; 10 µM unless noted 78.5% | 786-0 renal; 10 µM unless noted 104% | COLO 205 colon; 10 µM unless noted 100%
